Compound activity from PubChem.
Sampled rows, rich in hits. Any-hit rate of the full collection: about 1.5%.
Cardiac RTF inh: cardiac RTF calcium desensitization; AID 493244; IANBD-labeled cardiac RTF, Ca2+ fluorescence; inhibition, % at 7.15 µM; 0.12% of 340,000 active; P19429+P45379;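 active = inhibition above the mean inhibition of all tested compounds plus 3 SD, cut at about 17% in these data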;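 also: assay run at fixed EC70 calcium of 1.6 mM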
TPT1 inh: inhibitors of Candida albicans tRNA 2'-phosphotransferase TPT1; recombinant caTPT1, FP RNA substrate dephosphorylation; inhibition, % at 5 µM; 0.81% of 300,000 active;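 active = inhibition above the mean of all tested compounds plus 3 SD, set per screening campaign, cut at about 24% in these data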;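 also: plate controls were DMSO alone for no effect and ferristatin control at 100 nM for full effect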
CRFR2-BP ag: CRF-BP/CRF-R2 complex agonism; HEK293 CRF-R2/CRF-BP, calcium dye fluorescence (FLIPR); percent of saturating CRF peptide response; activation, % at 13.2 µM; 0.46% of 350,000 active; AID 588473;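 active = activation of at least 50%, plus an integration ratio under a set limit after plate pattern correction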;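 also: plate controls were neutral control wells without compound for no effect and CRF at EC100 for full effect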
IDE cell activ: boosts human insulin-degrading enzyme activity in HEK cells; P14735; FAbeta-B cleavage, fluorescence polarization; 0% vehicle, 100% cell-free pure enzyme wells; activation, % at 5.96 µM; 0.073% of 340,000 active;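 active = activation above the mean of all tested compounds plus 3 SD, set per screening campaign, cut at about 17% in these data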
Target sequence (P14735 whole entry, looked up): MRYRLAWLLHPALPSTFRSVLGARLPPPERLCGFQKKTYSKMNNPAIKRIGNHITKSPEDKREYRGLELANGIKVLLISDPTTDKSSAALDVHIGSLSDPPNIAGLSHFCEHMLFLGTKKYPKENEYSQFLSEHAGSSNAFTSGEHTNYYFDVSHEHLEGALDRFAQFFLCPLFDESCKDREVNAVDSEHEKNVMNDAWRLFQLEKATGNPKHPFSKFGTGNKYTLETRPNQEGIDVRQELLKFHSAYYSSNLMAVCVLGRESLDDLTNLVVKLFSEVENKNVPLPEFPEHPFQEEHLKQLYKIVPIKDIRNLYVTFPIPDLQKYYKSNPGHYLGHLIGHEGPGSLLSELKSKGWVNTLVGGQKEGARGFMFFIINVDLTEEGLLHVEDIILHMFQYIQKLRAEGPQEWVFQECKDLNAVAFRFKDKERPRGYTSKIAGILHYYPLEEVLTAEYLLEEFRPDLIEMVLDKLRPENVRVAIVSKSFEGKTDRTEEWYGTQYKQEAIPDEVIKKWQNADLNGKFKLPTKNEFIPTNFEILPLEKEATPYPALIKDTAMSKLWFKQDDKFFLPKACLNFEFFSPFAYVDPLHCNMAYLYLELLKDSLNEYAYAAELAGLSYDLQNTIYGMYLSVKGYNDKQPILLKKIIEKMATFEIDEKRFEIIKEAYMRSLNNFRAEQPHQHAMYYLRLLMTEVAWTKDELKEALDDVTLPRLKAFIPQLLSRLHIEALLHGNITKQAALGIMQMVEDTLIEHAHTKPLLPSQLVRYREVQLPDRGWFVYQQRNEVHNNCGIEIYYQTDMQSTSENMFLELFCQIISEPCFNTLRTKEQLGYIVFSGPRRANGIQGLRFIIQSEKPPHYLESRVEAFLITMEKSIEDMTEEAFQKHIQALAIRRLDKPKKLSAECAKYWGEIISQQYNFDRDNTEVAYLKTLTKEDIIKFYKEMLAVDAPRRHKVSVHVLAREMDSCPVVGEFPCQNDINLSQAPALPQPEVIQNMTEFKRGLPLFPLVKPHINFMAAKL
RTF Ca sens act: increases calcium sensitivity of human cardiac regulated thin filaments | activation, % at 7.2 µM | IANBD-labeled TnC RTF fluorescence at EC20 calcium; 0% EC20 calcium, 100% full calcium | 0.24% of 340,000 active;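 active = activation above the mean over all tested compounds plus 3 SD, cut at about 30% in these data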;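 also: rise in fluorescence read as greater calcium sensitivity of cardiac thin filaments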
IDE inh: inhibits human insulin-degrading enzyme in HEK cells; P14735; FAbetaB cleavage, fluorescence polarization; inhibition, % at 5.59 µM; 0.41% of 320,000 active; AID 434962;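 active = percent inhibition above the average of all tested compounds plus 3 SD, set per screening campaign, cut at about 16% in these data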;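 also: IDE supplied by intact live HEK cells; FP after avidin binding of uncleaved biotin substrate so inhibition keeps polarization high; 0% = DMSO wells and 100% = 60 µM reference IDE inhibitor Ii1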
IDE inh confirm: confirmation of human insulin-degrading enzyme inhibitors in cells | shares compounds with IDE inh | HEK cells, FAbetaB cleavage, fluorescence polarization | inhibition, % at 5.59 µM | 51% of 1,200 active | AID 435028;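 active = mean inhibition across triplicate wells above the cutoff set by the earlier primary insulin-degrading enzyme screen, cut at about 16% in these data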;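 also: 0% = DMSO wells and 100% = 60 µM reference IDE inhibitor Ii1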
HEK cytotox: kills HEK cells in IDE inhibitor counter-screen | shares compounds with IDE inh | HEK293 cytotoxicity, ATP luminescence | inhibition, % at 5.59 µM | 28% of 1,200 active; in the data active = inhibition above about 22%;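 also: 0% = vehicle wells and 100% = reference cytotoxic drug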
FP fluor counter: counter-screen for IDE inhibitors: fluorescent artifacts; 30 tested, under 10 active; IC50, µM; shares compounds with IDE inh; FP counterscreen for fluorescent artifacts, IDE probe project; call rule not given here
An asterisk follows results filed as active; i = inactive; · = not tested or not shown.

SMILES | Cardiac RTF inh | TPT1 inh | CRFR2-BP ag | IDE cell activ | RTF Ca sens act | IDE inh | IDE inh confirm | HEK cytotox | others
O=c1[nH]oc2cc(Cl)ccc12 | -1.8 | -2.2 | -1.2 | 3.9 | 0.4 | 16.7* | 7.4 | 4.4
CC(Oc1ccc2c3c(c(=O)oc2c1)CCCC3)C(=O)NCc1ccncc1 (stereo not given) | 0.9 | 0.5 | -0.8 | -34.2 | -3.5 | 23.6* | 17.5* | 15.5
CCOC(=O)/C=c1\s/c(=C\c2ccc(C(=O)OC)cc2)c(=O)n1CC(=O)Nc1ccccc1 | -2.9 | 8.2 | 0.0 | -0.2 | 4.1 | 4.9 | · | ·
O=C(Cc1ccc(Br)cc1)NCCc1ccc(Cl)cc1Cl | -17.7 | -2.8 | -1.8 | 4.2 | 7.0 | 3.7 | · | ·
O=C(O)C1Nc2c(Cl)cc(Cl)c(Cl)c2C2C=CCC12 (stereo not given) | 2.0 | 3.8 | 2.4 | 0.8 | -3.2 | 4.9 | · | ·
CN1CCc2c(sc(/N=C/c3cc(C(C)(C)C)ccc3O)c2C#N)C1 | -9.4 | 13.5 | 2.5 | -4.1 | 5.3 | -2.8 | · | ·
Cc1cccc(N2CCN(CC(=O)Nc3ccc(S(=O)(=O)N4CCOCC4)cc3)CC2)c1C | 3.0 | -0.8 | 0.4 | -11.9 | 6.7 | 19.0* | 8.7 | 43.0*
CCOC(=O)C1=C(c2ccccc2)N=c2s/c(=C\c3cccc(O)c3)c(=O)n2C1c1cccs1 (stereo not given) | -6.1 | 2.5 | 1.6 | -5.0 | 4.2 | 1.9 | · | ·
COc1cc(/C=N/NC(=O)c2cccc([N+](=O)[O-])c2)cc(OC)c1O | -6.8 | 0.3 | -0.2 | 1.4 | 1.6 | 2.9 | · | ·
Nc1ccc2c3c(cccc13)CC2 | -116.1 | 1.1 | 2.6 | -4.7 | 15.6 | 42.6* | 2.6 | 4.1
O=C(CSc1nnc(CCCOc2ccc(Cl)cc2Cl)o1)Nc1ccc(C(=O)O)cc1 | -3.3 | -0.7 | -3.0 | 1.8 | 11.5 | 18.0* | 5.6 | 7.0
Cn1c(CN2CCOCC2)nnc1SCc1ccccc1 | -1.5 | -1.6 | 0.8 | -15.3 | -3.8 | 1.8 | · | ·
COc1c(O)ccc(/C=C(\C#N)c2nc3ccccc3[nH]2)c1[N+](=O)[O-] | 1.1 | 5.3 | 2.1 | 4.2 | -2.3 | 17.3* | 2.8 | 3.7
Cc1ccc2nc(NCCc3ccccc3)c3nncn3c2c1 | 0.1 | · | 0.7 | 2.5 | -3.9 | · | · | ·
O=C(Nc1cc(C(F)(F)F)cc(C(F)(F)F)c1)c1csc(-c2ccncc2)n1 | · | · | · | · | · | · | · | · | FP fluor counter=>54.7
CC(=O)Oc1ccc(/C=C2/SC(=S)N(Cc3ccccc3)C2=O)cc1 | -4.8 | 10.1 | 0.8 | -28.5 | 2.6 | 16.2* | 77.7* | 12.2
C=CCn1c(COc2cccc(C)c2C)nnc1SCC(=O)N1CCN(c2ccccc2)CC1 | 4.5 | 2.4 | 0.5 | -16.6 | 0.3 | 26.9* | -0.7 | 38.0*
Cc1oc(C)c2c(=O)ccc3c(c12)OC(N)=C(C#N)C3c1ccccc1 (stereo not given) | -7.2 | 3.9 | 9.4 | -16.6 | 8.1 | 14.5 | · | ·
O=c1c2cc(Cl)ccc2nc(-c2ccc([N+](=O)[O-])cc2)n1O | 8.7 | -4.0 | 44.1 | 3.4 | 2.4 | 5.0 | · | ·
Cc1cc(CSc2ccccc2)ccc1NC(=O)c1ccc(CN2CCOCC2)cc1 | -9.4 | 0.6 | 3.8 | -10.5 | -4.9 | 25.1* | 9.0 | 75.4*
CC(Sc1nnc(-c2cccnc2)n1-c1ccccc1F)C(=O)N1CCCc2ccccc21 (stereo not given) | · | -0.3 | · | · | · | 21.7* | 16.2* | 8.0 | FP fluor counter=>54.7
CCOC(=O)[C@@H]1[C@H]2COc3cc(OC)ccc3[C@@H]2N2C(=O)N(c3cccc(Cl)c3)C(=O)[C@@]12C | 5.7 | -1.4 | 0.2 | 2.3 | -7.6 | 4.3 | · | ·
CCOc1ccccc1-n1c(SCC(N)=O)nnc1-c1cccnc1 | 3.0 | -5.1 | -0.9 | -33.2 | 1.8 | 16.5* | 12.6 | 8.9
CCOCCCNC(=O)CCn1nc(-c2ccc(Cl)cc2)ccc1=O | -3.9 | -1.1 | -4.0 | 0.4 | -3.5 | 7.1 | · | ·
N#Cc1cccc(S(=O)(=O)N2CCN(c3ccnc4cc(Cl)ccc34)CC2)c1 | -2.2 | 2.8 | 7.4 | -33.5 | -0.5 | 19.6* | 8.0 | 17.3
SMILES | Cardiac RTF inh | TPT1 inh | CRFR2-BP ag | IDE cell activ | RTF Ca sens act | IDE inh | IDE inh confirm | HEK cytotox | others
O=C(c1cccn2c(=O)c3cc(Cl)ccc3nc12)N1CCN(Cc2ccc3c(c2)OCO3)CC1 | -4.6 | 2.6 | -1.4 | -39.0 | 4.6 | 30.8* | 15.6 | 13.5
CC(CC(=O)O)CC(=O)N1CCN(S(=O)(=O)c2cccs2)CC1 (stereo not given) | -9.1 | -1.5 | 3.9 | -23.8 | 1.9 | 20.2* | 11.6 | 9.4
COCCN(CC(=O)Nc1cccc(C)c1C)C(=O)/C=C/c1ccc2c(c1)OCCO2 | · | · | 1.1 | · | · | · | · | ·
COc1cc(/C=c2\s/c(=C(/C#N)C(=O)N3CCCC3)n(-c3ccccc3)c2=O)ccc1O | -13.2 | 19.5 | 66.9* | -120.4 | 6.3 | 28.2* | 151.5* | 29.5*
COc1ccccc1NC(=O)c1ccc(NC(=O)COC(=O)C2CC2C)cc1 (stereo not given) | 0.4 | -0.7 | -2.4 | -2.5 | -8.1 | 19.2* | 2.8 | 9.1
O=C(Nc1cccc(C(F)(F)F)c1)c1csc(-c2cccc(C(F)(F)F)c2)n1 | · | · | · | · | · | · | · | · | FP fluor counter=>54.7
O=S(=O)(NC1=NCCC1)c1cccc(NC(=S)NCCc2ccccc2)c1 | -25.7 | -2.1 | -1.2 | -3.7 | 5.2 | 22.5* | 10.6 | 6.4
O=C(Nc1cccc(C(F)(F)F)c1)c1csc(-c2ccccc2)n1 | · | · | · | · | · | · | · | · | FP fluor counter=>54.7
CCOC(=O)CC1C(=O)NCCN1c1nc2ccc(C)cn2c(=O)c1/C=C1\SC(=S)N(CC(C)C)C1=O (stereo not given) | -231.3 | 121.7* | 189.1* | -186.0 | 182.1* | 55.6* | 57.9* | 9.9
S=C(NCC1CCCO1)N1CCN(c2nc(-c3ccc(Cl)cc3)cs2)CC1 (stereo not given) | 1.1 | 4.2 | 2.0 | -22.6 | 3.3 | 20.6* | 12.0 | 54.4*
Cc1ccc2nc(-c3ccc(SCC(=O)N4CCc5ccccc54)nc3)[nH]c2c1 | 5.6 | -1.2 | -1.3 | -24.2 | -2.0 | 26.4* | 10.1 | 13.2
Cc1cc(=O)[nH]c(N/N=C/c2cccc(Br)c2)n1 | -6.3 | 1.3 | -0.1 | -4.9 | -0.2 | 0.5 | · | ·
CCS(=O)(=O)C1=NSC2=NC(=O)/C(=C\c3ccc(OC(=O)c4ccco4)c(OC)c3)C(=N)N21 | 1.1 | 13.5 | 4.4 | -14.0 | -5.3 | 5.1 | · | ·
CCOc1ccc(CN(C)C(=O)CNC(=O)c2ccc3ccccc3c2)cc1OC | 5.6 | -4.1 | 1.2 | -6.2 | 4.0 | 16.8* | 8.9 | 15.0
Cn1c(/C=C/c2cccc(Br)c2)nc2ccccc2c1=O | -5.4 | -0.4 | 1.0 | -10.5 | -1.2 | 19.0* | 5.6 | 18.6
CCN(CC)c1ccc(C(=O)NNC(=O)CCl)cc1 | 1.4 | 3.1 | -5.0 | 6.7 | 3.1 | -0.9 | · | ·
